Reference: PubChem BioAssay (NCI)
Compounds without any hit were thinned out: in the full panel of roughly 79,000, 15% have a hit. Unmarked numbers belong to inactive results. Active and inactive are the calls of the source. Cut-off read from the data, not from the text of the source: active = growth inhibition above about 70%; inactive = the rest. Where a SMILES comes first, the peptide text is derived from it. [ ]: non-standard residue; d: D form. The star is where a group is joined. ξ: configuration not given here. Cbz = O=C(OCc1ccccc1)*; ξK = NCCCCC(N)C(=O)O

Tests used:
[1] = NCI Yeast Anticancer Drug Screen. Data for the rad50 strain (AID 155);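 note: 0% = growth of vehicle-only cultures of the same strain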; conditions: S. cerevisiae rad50 strain growth inhibition; at 50.0 µM; stronger effect = higher value
Outline: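 Genetically altered yeast (DNA repair pathway); compound treatment; growth inhibition vs vehicle ctrl.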

[2] = NCI Yeast Anticancer Drug Screen. Data for the mec2-1 strain (AID 157); conditions: S. cerevisiae mec2-1 strain, at 50.0 µM, stronger effect = higher value
Outline: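 Strain: mec2-1 (DNA repair/cell cycle alteration). Compound exposure, then growth measured; inhibition expressed relative to vehicle.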

[3] = NCI Yeast Anticancer Drug Screen. Data for the sgs1 mgt1 strain (AID 161);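 note: 0% = growth of cultures given vehicle only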; conditions: S. cerevisiae sgs1 mgt1 strain, at 50.0 µM, stronger effect = higher value
Outline: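 Read-out: growth inhibition vs vehicle controls. Cells: mutant yeast strain deficient in DNA damage repair.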

[4] = NCI Yeast Anticancer Drug Screen. Data for the cln2 rad14 strain (AID 165);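 note: 0% = growth equal to vehicle treated cultures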; conditions: S. cerevisiae cln2 rad14 strain, at 50.0 µM, stronger effect = higher value
Outline: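 Compounds are applied to the cln2 rad14 yeast strain, and growth is then compared with that of vehicle-treated cultures to give inhibition.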

[5] = NCI Yeast Anticancer Drug Screen. Data for the bub3 strain (AID 167); conditions: S. cerevisiae bub3 mutant strain, at 50.0 µM, stronger effect = higher value
Outline: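 Yeast carrying a defined mutation is treated with each compound, and growth is compared with that of vehicle-exposed cells to give inhibition.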

[6] = NCI Yeast Anticancer Drug Screen. Data for the mlh1 rad18 strain (AID 175); conditions: S. cerevisiae mlh1 rad18 strain growth inhibition; at 50.0 µM; stronger effect = higher value
Outline: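 Read-out is yeast growth inhibition, calculated against vehicle-only controls. The compound was applied to a strain engineered with DNA damage repair alterations.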

Row | SMILES | growth inhibition [1] | growth inhibition [2] | growth inhibition [3] | growth inhibition [4] | growth inhibition [5] | growth inhibition [6]
1 | O=C(O)/C(Cc1ccnc2ccccc12)=N\O | -1.35% | 2.7% | -15.4% | -0.05% | -22.7% | 0.4%
2 | O=c1[nH]cc(C(F)(C(F)(F)F)C(F)(F)F)c(=O)[nH]1 | -21.9% | -18.9% | -24.6% | -4.25% | -25.3% | -36.8%
3 | Nc1ccc(N(S(=O)(=O)c2ccccc2)S(=O)(=O)c2ccccc2)c(Cl)c1 | 77.3% (active) | 45.8% | 82% (active) | 39.5% | 69% | 78.7% (active)
4 | c1cncc(-c2c3ccccc3cc3ccccc23)c1 | 22.3% | -16% | 2.8% | -8.5% | 4.8% | 5.1%
5 | S=c1ncnc2cc3[nH][nH]cc3cc12 | 1.95% | 2.5% | -5.35% | -33.5% | -7.95% | -2.25%
6 | Cn1c(N2CCCC2)c(C=O)c(=O)n(C)c1=O | 4.5% | 1.45% | 8.6% | 21.3% | -10.9% | -15.1%
7 | NC(=S)N/N=C/c1ccc(F)cn1 | 22.9% | 58.4% | -1.5% | -63.9% | -5.4% | 11.9%
8 | O=C(O)c1ccc(NC(=S)NC(=O)c2cccc([N+](=O)[O-])c2)cc1 | 5.55% | 16% | 16% | 16.8% | 23.6% | 23.6%
9 | O=S1(=O)C(Cl)c2ccccc2-c2ccccc2C1Cl (centres undefined) | -1.35% | -6.65% | -10.4% | 8.3% | 5% | -9.65%
10 | CC(C)CC(NC(=O)C(O)C(N)Cc1ccccc1)C(=O)O (centres undefined) | 56.5% | 26.6% | 60.4% | 47.8% | 36% | -21.7%
11 | Cc1ccc(NC(=O)CCc2nnc3s/c(=C\c4cccc([N+](=O)[O-])c4)c(=O)n23)cc1 | -31.4% | -8.45% | -10.6% | 14% | 10.7% | 3.3%
12 | O=c1c2ccccc2c(=O)n2n1CC=CC2 | -6.45% | -4.2% | -1.75% | -15.2% | -2.75% | -1.9%
13 | O=C(NCc1cccnc1)C1COc2cc(-c3cc(=O)c4ccccc4o3)ccc2O1 (centres undefined) | -9.55% | -18.9% | -23.9% | -5.25% | -6.95% | -49%
14 | CN(C)C(=O)/N=C1\SC(=Nc2ccccc2)C(=Nc2ccccc2)N1c1ccc([N+](=O)[O-])cc1 | -1.65% | 5.5% | -1.7% | 27.2% | 16.4% | -12.3%
15 | O=C(O)c1ccc(-c2c3ccc(=O)cc-3oc3cc(O)ccc23)cc1 | 18% | -30.1% | 6.05% | 22.1% | 23.9% | 20.4%
16 | O=C1N=C(C=c2ccc(=Cc3[nH]c(=O)[nH]c3O)cc2)C(=O)N1 | -5.95% | -11.4% | -14.9% | 13.9% | 8.35% | 5.7%
17 | C[N+](C)(C)CC(=O)c1ccc[nH]1 | 2.1% | -11.2% | 14.9% | -0.8% | 1.4% | 13.1%
18 | CNC(=O)C1CCC(CC2CCCCC2)CC1 (centres undefined) | 45.4% | 49.5% | 77.1% (active) | 11.2% | 42.8% | 38.5%
19 | CC1(C)N=C(N)N=C(N)N1c1ccc(C(F)(F)F)cc1 | 4.15% | 10.1% | 7.85% | -0.5% | 49% | 29.4%
20 | COC1=Cc2nc3ccccc3nc2OC1(C)C | -13.2% | 3.15% | 10.6% | -16.4% | 17.8% | 3.75%

Row | SMILES | growth inhibition [1] | growth inhibition [2] | growth inhibition [3] | growth inhibition [4] | growth inhibition [5] | growth inhibition [6]
21 | O=C1OC(=O)c2c(Cl)c(Cl)c(Cl)c(Cl)c21 | 8.55% | -0.15% | 23.9% | -34.9% | -6.25% | 2.5%
22 | COc1ccc(C(O)S(=O)(=O)O)cc1 (centres undefined) | -1.1% | -13.9% | -9.9% | -6.75% | -22.1% | 1.2%
23 | CC(COc1ccc(Cl)cc1)OS(=O)(=O)CCCl (centres undefined) | 14.3% | 13% | -16.1% | -16.1% | -1.1% | -4.65%
24 | CN(N=O)C(=O)NCCc1ccccc1 | 13.6% | -11.9% | 11.6% | -36.6% | -5.2% | 16.2%
25 | CCCc1nc2ccccc2c(=O)n1/N=C/c1ccc(Cl)cc1Cl | -11.7% | 0.4% | 0.05% | 3% | -3.45% | -3.4%
26 | CCC(=O)Nc1cccc2ccccc12 | 5.1% | -12.7% | -10.9% | -92.4% | -5.95% | -3.1%
27 | CN(C)c1ccc2c(c1)Cc1cc(N3C(=O)C=CC3=O)ccc1-2 | 97.3% (active) | 98% (active) | 98.9% (active) | 97.6% (active) | 98.2% (active) | 98.5% (active)
28 | CCOC(=O)C(=CNc1ccc(NC2=NCC(C)S2)cc1)C(=O)OCC (centres undefined) | -0.05% | 0.35% | -20.4% | -7.9% | -35.8% | -47%
29 | O=C(O)CC1CC(=O)OC1(c1ccccc1)c1ccccc1 (centres undefined) | 18% | 11.6% | 20.9% | 2.8% | 8.15% | 6.45%
30 | NCCCCC(NC(=O)OCc1ccccc1)C(=O)NCC(N)=O (centres undefined) (Cbz-[ξK]-Gly-NH2) | 10.1% | 8.5% | 5% | 4.05% | 16.1% | -30.2%
31 | O=C(O)CNC(=O)CNC(=O)C(CCC(=O)OCc1ccccc1)NC(=O)OCc1ccccc1 (centres undefined) | 27.2% | 12.3% | 14.4% | 9.3% | 6.2% | 15.2%
32 | COc1ccc2nc(N/N=C/C(C)=N/Nc3cc(C)c4cc(OC)ccc4n3)cc(C)c2c1 | -3% | 4.8% | -2% | 3.4% | 0.15% | -23.2%
33 | CC(=O)CCCCCCCCCCCCCC(C)=O | -18.1% | -5.1% | -21.1% | -10.8% | 6.25% | -6%
34 | CCn1ncc2c1nc(-c1ccccc1)c[n+]2[O-] | 17.1% | 4% | -34.5% | -12.4% | -44.9% | -52%
35 | COc1ccc(NC(=O)Nc2ccc(SC)cc2)c(Cl)c1 | 0.75% | 5.6% | -2.8% | -13.9% | 19.5% | 20.9%
36 | C=CCN(CC=C)c1nc(N)c2ccc(Cl)cc2n1 | -8% | -8% | -6.65% | -52.4% | -10.8% | -6.45%
37 | CC(C)(C)/C=C/N=NNc1ccccc1C(=O)NC(C)(C)C | 9.5% | 0.2% | 1.8% | -54.5% | -2% | 12.1%
38 | CC(=O)N/C(=C\c1ccc(Cc2nc3c([nH]2)C(=O)c2ccccc2C3=O)cc1)c1nc2c([nH]1)C(=O)c1ccccc1C2=O | -7.5% | 12.4% | 11.1% | 23.7% | 15.2% | 33.1%
39 | NCCCN=c1ccc2c3c1c(O)c1c(O)ccc(=O)c1c3[nH]n2CCNCCO | 89.1% (active) | 35.1% | 33.3% | 17.9% | 28.6% | 36.2%
